Bioassay records from PubChem BioAssay.
A selection: hits, their analogues and other compounds. The true share with any hit is near 12%.
USP17 block – blocks human USP17 ubiquitin-rhodamine cleavage | 47,000 compounds, 6.5% hits | AID 1645855 | A8MUK1 | purified USP17, Ub-rhodamine cleavage fluorescence, 3 h | inhibition, % at 50 µM
USP30 block – human USP30 deubiquitinase inhibition | Q70CQ3 | purified USP30, Ub-rhodamine cleavage fluorescence | inhibition, % at 25 µM | 47,000 compounds, 5.3% hits
USP28 inh – inhibitors of human USP28 deubiquitinase. purified USP28, Ub-rhodamine cleavage fluorescence, 30 min. inhibition, % at 25 µM. 47,000 compounds, 3% hits. AID 1645857
Target sequence (Q96RU2 whole entry, looked up): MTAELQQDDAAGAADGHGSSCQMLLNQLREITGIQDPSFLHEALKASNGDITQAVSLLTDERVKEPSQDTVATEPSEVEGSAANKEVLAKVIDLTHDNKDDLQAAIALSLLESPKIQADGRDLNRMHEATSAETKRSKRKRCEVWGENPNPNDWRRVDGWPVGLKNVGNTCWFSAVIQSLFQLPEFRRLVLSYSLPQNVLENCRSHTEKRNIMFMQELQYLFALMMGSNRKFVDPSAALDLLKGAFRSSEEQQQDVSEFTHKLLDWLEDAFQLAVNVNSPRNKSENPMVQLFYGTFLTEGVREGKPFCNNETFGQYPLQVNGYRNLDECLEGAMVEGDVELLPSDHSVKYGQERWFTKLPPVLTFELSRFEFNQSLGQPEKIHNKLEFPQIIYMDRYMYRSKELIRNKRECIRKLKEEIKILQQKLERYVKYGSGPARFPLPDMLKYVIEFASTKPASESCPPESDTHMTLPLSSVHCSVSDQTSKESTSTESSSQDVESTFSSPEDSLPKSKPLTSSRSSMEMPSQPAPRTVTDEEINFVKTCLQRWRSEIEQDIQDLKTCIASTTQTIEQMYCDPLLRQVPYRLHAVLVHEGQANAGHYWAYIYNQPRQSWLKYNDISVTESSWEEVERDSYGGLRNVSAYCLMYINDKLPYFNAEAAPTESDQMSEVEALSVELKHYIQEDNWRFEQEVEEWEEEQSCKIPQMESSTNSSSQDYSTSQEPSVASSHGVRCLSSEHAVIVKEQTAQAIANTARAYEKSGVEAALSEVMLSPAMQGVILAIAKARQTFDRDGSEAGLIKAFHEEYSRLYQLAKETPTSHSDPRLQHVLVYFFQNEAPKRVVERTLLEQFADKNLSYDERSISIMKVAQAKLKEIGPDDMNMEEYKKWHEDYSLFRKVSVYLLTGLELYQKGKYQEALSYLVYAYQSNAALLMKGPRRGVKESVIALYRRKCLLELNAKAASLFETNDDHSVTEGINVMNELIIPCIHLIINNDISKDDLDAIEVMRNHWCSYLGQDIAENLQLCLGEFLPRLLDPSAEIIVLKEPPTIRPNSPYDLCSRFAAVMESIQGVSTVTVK
OTUD3 inh – inhibitors of human OTUD3 deubiquitinase | purified OTUD3, Ub-rhodamine fluorescence, 2 h | inhibition, % at 25 µM | 47,000 compounds, 0.7% hits | AID 1645858
A number is an active result; - = inactive; . = no result shown. Rule as the data show it: active = inhibition above about 30%; inactive = the rest.

SMILES	USP17 block	USP30 block	USP28 inh	OTUD3 inh
O=C1CN(C(=O)CC2CCCCC2)C(c2ccccc2)c2cc(Cl)ccc2N1 (centres undefined)	-	43	-	-
CCc1ccc(Nc2nc3ccncc3n(Cc3ccccc3)c2=O)cc1	-	-	-	-
Cn1ncc(-c2nc(-c3ccc(Cl)cc3)cs2)c1NC(=O)NC(=O)c1c(F)cccc1F	52.9	.	.	-
CCc1ccc(C(=O)COc2ncnc3sc(C)c(C)c23)cc1	-	-	-	-
O=C(C1CCCC1)N1CCC(c2nc3c(nnn3Cc3c(Cl)cccc3Cl)c(=O)[nH]2)CC1	-	44	-	-
CCN1CCC2(Cc3ccccc3CN(C(=O)Cc3ccccc3)C2)C1 (centres undefined)	-	-	-	-
Cc1cc(NC(=O)COc2ccc(F)c(Cl)c2)no1	-	-	40.2	-
CC(C)N1CC[C@@H]2[C@H](C1)CN2C(=O)Nc1cccc(F)c1	-	-	-	-
Cc1nnc(-c2cc(C)n(CC(=O)Nc3ccc(F)cc3)c2C)o1	-	-	-	-
CC(=O)c1ccc(N2C(=O)N(CC(=O)c3ccc(Cl)cc3)c3ccccc3S2(=O)=O)cc1	-	-	-	-
COC(=O)c1c(C)nn(C)c1-c1ccno1	-	31	-	-
O=C(CSc1ncnc2c1oc1ccccc12)Nc1ccc(Cl)c(Cl)c1	-	.	.	-
O=C(Oc1ccc2cc(Br)ccc2c1)c1ccncc1	-	34.6	-	-
O=C(CCn1c(=O)c2ccccc2n(Cc2cc(=O)n3ccccc3n2)c1=O)N1CCc2ccccc2C1	-	-	-	-
O=c1c2cc(-c3ccccc3)sc2n(Cc2ccc(F)cc2)c(=O)n1-c1ccccc1	-	-	-	-
Cc1nn(-c2ccc(Cl)cc2)c2[nH]c(=O)c(CNc3ccc(C(C)(C)C)cc3)cc12	39	-	-	-
COc1ccc(Cl)cc1Nc1cc(C)c2ccccc2n1	-	-	-	-
O=C(NC1CC1)c1ccc2onc(-c3coc(-c4ccccc4)n3)c2c1	-	38	-	-
NCCn1nc(C2CCN(C(=O)Cc3ccc(F)cc3)C2)c2cccnc21 (centres undefined)	-	-	-	-
O=C(NCc1ccco1)C1CCN(S(=O)(=O)c2cccc3cnccc23)CC1	34	-	-	-
O=C(Nc1ccncc1NC(=O)c1cccc(C(F)(F)F)c1)c1cccc(C(F)(F)F)c1	-	-	-	-
CCOC(=O)c1c(N)n(CC(C)NC(=O)C2CC2)c2nc3ccccc3nc12 (centres undefined)	30	-	-	-
Cc1c(C(=O)NCc2ccc(Cl)cc2)sc2ncnc(N3CCCC3)c12	-	42.7	31.0	-
COc1ccc(CNC(=O)C2c3ccccc3CCN2C(C)=O)cc1 (centres undefined)	-	-	-	-
Cc1c(-c2noc(-c3ccccc3)n2)nnn1Cc1ccccc1	-	-	-	-
SMILES	USP17 block	USP30 block	USP28 inh	OTUD3 inh
Cc1ccccc1CNS(=O)(=O)c1cc(-c2[nH]ncc2C(=O)N(C)C)oc1C	-	-	-	-
COc1ccccc1NC(=O)CSc1nc2ccccc2n1S(=O)(=O)c1cc([N+](=O)[O-])ccc1C	-	-	-	-
Cc1[nH]c2ccccc2c1C1c2ccccc2C(=O)N1CC(=O)NCCc1ccccc1 (centres undefined)	-	-	-	-
O=S(=O)(c1ccccc1F)N1CCn2cccc2C1c1ccccc1F (centres undefined)	.	-	-	-
O=C(Cc1cccc(Cl)c1)N1CCC(c2[nH]nc3nccnc23)CC1	-	-	-	-
COc1cccc(N2C(=O)N(CC(=O)NCc3ccc(Cl)cc3)c3ccccc3S2(=O)=O)c1	78.5	43.4	-	-
O=C(Nc1ccc(C(=O)N2CCCC2)cc1)c1ccccc1C(=O)c1ccc(F)cc1	-	-	-	-
O=C(COC(=O)C1(c2ccccc2F)CCCC1)Nc1ccc2c(c1)OCO2	41.0	37.3	-	-
COc1ccc(-n2ccc(=O)c(-c3nc(-c4ccccc4C)no3)n2)cc1	-	38	-	-
O=C1CC(c2ccccc2)n2nc(NC(=O)c3ccccc3)nc2N1 (centres undefined)	-	-	-	-
O=C(Cn1cc(S(=O)(=O)Cc2ccccc2)c2ccccc21)NCC1CCCO1 (centres undefined)	-	-	-	-
C[C@H](NC(=O)Cc1ccccc1F)c1nc2cc(-c3ccccc3F)ncn2n1	42	64	37	36
COc1ccccc1C(=O)Nc1ccc(Cc2ccncc2)cc1	-	-	35	-
Cc1cccc(C(=O)N2CCC(C(=O)c3ccc4c(c3)OCCO4)CC2)c1	-	-	30	-
COc1cccc(NC(=O)C2CCN(C(=O)c3cc(-c4cccnc4)n[nH]3)CC2)c1	-	-	57	-
COc1ccc(-c2cc3nc([C@H](C)NC(=O)CC4CCCC4)nn3cn2)cc1	-	-	-	-
Cc1cccc(-n2ccc(=O)c(-c3nc(-c4ccc(Cl)c(F)c4)no3)n2)c1	-	39	-	-
O=c1oc2c3c(c(Cl)cc2c2c1CCCC2)OCN(CCc1ccc(F)cc1)C3	43	-	-	-
COc1ccc2[nH]cc(S(=O)(=O)c3ccc(C)c(F)c3)c(=O)c2c1	59	43	-	-
CC(=O)N1C2CCC(O)(CC2)[C@@H]1[C@@H](O)c1ccccc1	-	-	-	-
CC(C)CC[C@H]1O[C@@H](CC(=O)O)Cc2cc3c(c(O)c21)C(=O)c1sc(=O)n(C)c1C3=O	78	-	77	70
Cc1[nH]c2ccccc2c1C1CCN(S(=O)(=O)c2ccc(Cl)cc2)CC1	-	-	-	-
O=C(Nc1ccc(F)c(Cl)c1)c1ccc(N2CCCCS2(=O)=O)cc1Cl	-	-	52	-
O=C1CSCC(=O)N1c1ccc2c(c1)OCO2	.	-	-	-
CN(C)c1ncc(-c2cccc(F)c2)c(C2CCCNC2)n1 (centres undefined)	-	-	-	-
SMILES	USP17 block	USP30 block	USP28 inh	OTUD3 inh
COc1ccc2[nH]cc(S(=O)(=O)c3ccc(C#N)cc3)c(=O)c2c1	31	-	-	-
O=C(CSc1cn(CC(=O)N2CCCCC2)c2ccccc12)NCCc1ccccc1	-	-	-	-
Cc1cc(C)c(NC(=O)CSc2nnc(Cc3cccc4ccccc34)n2C)c(C)c1	-	-	-	-
Cc1nn(-c2ccc(F)cc2)c(C)c1S(=O)(=O)N1CCCCCC1	-	-	-	-
COc1ccc(C)cc1NC(=O)C1CC(=O)Nc2nc3ccccc3n21 (centres undefined)	70.1	-	-	-
CCCCCCCC/C=C\CCCCCCCc1cc(O)cc(O)c1C(=O)O	-	-	-	-
Cc1nc2ccc(S(=O)(=O)N(CC(=O)NC3CCCC3)Cc3ccccc3)cc2s1	-	-	-	-
Cc1ccc(C2CC(=O)Nc3c2c(C)nn3-c2ccc3nnc(C)n3n2)cc1 (centres undefined)	-	34.8	-	-
Cc1ccc2c(NCc3ccc4c(c3)OCO4)c(-c3nc(C)no3)cnc2n1	36	-	43	-
CN1c2cc(F)ccc2C(=O)NC12CCN(C(=O)Nc1ccccc1)CC2	-	-	-	-
COc1ccc(-c2cc3nc([C@H](C)NC(=O)COc4ccccc4F)nn3cn2)cc1	38	47	-	-
CC(C)c1ccc(NC(=O)c2cc3ncc(Br)cn3n2)cc1	52	-	-	-
CC1(C(=O)NC2CCCC2)Cn2cnc(C(=O)NCc3ccccn3)c2C(=O)N1C1CC1 (centres undefined)	-	-	-	-
